This is an account of results in PubChem BioAssay AID933 (National Center for Advancing Translational Sciences (NCATS), 2007).

Results filed as inconclusive are left out. Calls of active or inactive are those of the source. Calls come from the whole dose curve; as a rule, active = well fitted activation curve with a large enough effect in the signal ratio, with a control signal flat; inconclusive = small, poorly fitted or top-dose-only effect, or a change in a side signal; inactive = flat fitted curve, though single readings scatter; the % refers to the signal ratio.
Potency is the fitted concentration of half-maximal effect.

Chain of Thyrotropin receptor (Homo sapiens) (P16473 whole entry, looked up): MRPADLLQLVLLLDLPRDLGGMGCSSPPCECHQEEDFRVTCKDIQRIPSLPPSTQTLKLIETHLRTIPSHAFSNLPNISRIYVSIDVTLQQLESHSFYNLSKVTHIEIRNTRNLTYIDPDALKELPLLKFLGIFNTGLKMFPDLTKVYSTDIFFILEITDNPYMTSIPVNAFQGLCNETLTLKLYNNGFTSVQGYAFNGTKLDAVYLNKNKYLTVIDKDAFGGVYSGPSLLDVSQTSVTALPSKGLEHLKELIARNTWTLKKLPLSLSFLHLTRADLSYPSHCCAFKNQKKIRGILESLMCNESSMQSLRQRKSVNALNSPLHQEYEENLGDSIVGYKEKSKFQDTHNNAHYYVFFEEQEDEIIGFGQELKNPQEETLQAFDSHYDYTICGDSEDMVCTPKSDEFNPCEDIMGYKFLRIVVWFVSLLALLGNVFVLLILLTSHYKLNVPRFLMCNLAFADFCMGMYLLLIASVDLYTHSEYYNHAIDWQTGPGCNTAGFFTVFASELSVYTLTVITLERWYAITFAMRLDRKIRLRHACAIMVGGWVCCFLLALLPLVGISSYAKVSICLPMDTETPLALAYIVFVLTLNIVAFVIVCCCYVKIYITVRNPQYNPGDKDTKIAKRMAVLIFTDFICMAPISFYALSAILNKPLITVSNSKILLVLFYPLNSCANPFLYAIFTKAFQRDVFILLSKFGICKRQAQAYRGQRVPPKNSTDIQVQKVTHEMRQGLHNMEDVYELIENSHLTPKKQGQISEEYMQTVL

This test addresses Thyrotropin receptor (Homo sapiens) (UniProt P16473). The experiment in a line: Secondary Concentration-Response Assay for Agonists of the Thyroid Stimulating Hormone Receptor: HTRF Activity Detection.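 For activation: HEK 293 cells stably expressing human TSHR with RO 20-1724 phosphodiesterase inhibitor; % of control where 0% means no effect.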 Conditions: HEK293-TSHR cells, cAMP HTRF ratio, 30 min; series mostly up to 91.7 µM; activation: at the top concentration. The text has this:
NIH Chemical Genomics Center [NCGC]
NIH Molecular Libraries Screening Centers Network [MLSCN]
PI Name: Dr. Marvin Gershengorn, NIH
Confirmation of Thyroid Stimulating Hormone Receptor Agonists
TSH is an alpha/beta heterodimeric glycoprotein hormone secreted from the anterior pituitary gland which belongs to the glycoprotein hormone family. The actions of TSH are mediated by a seven-transmembrane receptor, which upon TSH binding couples preferentially to the G-alpha (s) protein (Gs), resulting in activation of adenylate cyclase and increase in cyclic adenosine 3', 5' monophosphate (cAMP). The TSH receptor (THSR) is mainly expressed in thyroid follicular cells and regulates their growth and function. Recombinant TSH is used to activate TSHR in patients with thyroid cancer receiving thyroid hormone suppression therapy and to screen for residual tumor after surgery, but it is expensive and must be administered intramuscularly. An orally active small molecule TSHR agonist would serve as an invaluable research tool for studying TSHR pharmacology and physiology, and would have multiple advantages in therapeutic settings. However, no selective small molecule agonist of the TSH receptor exists, and no small molecule screen for TSHR agonists has ever been reported.
A confirmatory assay of putative TSHR agonists was conducted on a different TSHR transfected HEK 293 cell line, using an orthogonal detection technology to measure cAMP stimulation: antibody-based Homogeneous Time Resolved Fluorescence (HTRF).
NCGC Assay Protocol Summary:
Homogeneous Time Resolved Fluorescence (HTRF) cAMP Assay. HEK 293 cells stably transfected with a vector containing the TSHR and maintained under hygromycin selection were obtained from the laboratory of Dr. Marvin Gershengorn. Compounds were assayed using a HTRF cAMP detection kit (Cisbio) on the TSHR transfected cell line. Briefly, 750 cells were plated in 2.5 ul/well of complete media (DMEM containing 10 % FCS, and 100 uM RO 20-1724) in 1536 well solid bottom white plates and 23 nl/well compound in DMSO solution or controls was added. Following 30 minute incubation at room temperature, 2.5 ul/well of labeled d2 cAMP and 2.5 ul/well of anti-cAMP antibody (both diluted 1:20 in lysis buffer) were added to each well using a flying reagent dispenser (Aurora Discovery, San Diego) . Plates were measured using the Envision plate reader (PerkinElmer, Boston, MA) with excitation at 330 nm and emissions of 615 nm and 660 nm.
Keywords: Thyroid-stimulating hormone TSH, TSHR, TSHR agonist, quantitative high throughput screening, qHTS, HTS, probe identification, CNG, cAMP, cyclic nucleotide gated ion channel PubChem
On the technique in general: Time-resolved FRET reads energy transfer from a long-lived donor to a nearby acceptor.
Consider `COc1ccc(C2Nc3ccccc3C(=O)N2Cc2cccc(-c3ccccc3)c2)cc1COc1ccc(NC(C)=O)cc1` (stereo not given), for which the Potency was 2.24 µM (active). The same measure, in the same setting: next, `COc1ccc(C(=O)N(Cc2ccccc2)Cc2ccccc2)c(O)c1`: 25.1 µM (active).

With `CCCC(=O)C1=C(SCC)CC(C)(C)C(C(=O)OC)C1=O` (stereo not given), the activation was 0.0277% [at 0.00035 µM] (inactive).

Regarding `COc1ccc(-c2nc3ccc(NC(C)=O)cc3c(=O)n2Cc2ccccc2)cc1COc1ccc(NC(C)=O)cc1`, the “activation” value was 19.5% (inactive). In the case of `COc1ccc(C2Nc3ccccc3C(=O)N2c2ccccc2)cc1Cn1cc([N+](=O)[O-])cn1` (stereo not given), the “activation” value was 0.747% (inactive). On to `COc1ccc(C(=O)N(Cc2ccccc2)Cc2cccs2)c(O)c1`, for which the Potency was 28.2 µM (active). As to `COc1cc(OC)c(C(=O)N(Cc2ccco2)Cc2cccs2)cc1OC`, the “activation” value is 1.09% (inactive). Same read-out and setting: next, `Cc1ccc(S(=O)(=O)N2CCC(C(=O)NCCCN3CCCCCC3)CC2)cc1`: 0.566% [at 0.00035 µM] (inactive); `O=C1CC(c2ccco2)CC2=C1C(c1cccnc1)n1nc(C(F)(F)F)nc1N2` (stereo not given): 8.86% (inactive); `CC1(c2ccccn2)Nc2ccccc2-c2nc3ccccc3n21` (stereo not given): -0.34% [at 0.00035 µM] (inactive). Same read-out and setting: the same measure for `Cc1nn(C)c(C)c1S(=O)(=O)N(CC(=O)Nc1nccs1)c1ccc(C(C)C)cc1`: 0.117% [at 0.00035 µM] (inactive); for `CCCN1C(=O)c2ccccc2NC1c1ccc(OC)c(COc2cccc(C)c2C)c1` (stereo not given): 1.8% (inactive). The same measure, in the same setting: next, `COC(=O)CNC(=O)C12CC3(C)CC(C)(CC(C)(C3)C1)C2`: 0.274% [at 0.00035 µM] (inactive).

Regarding `COc1cc(C2Nc3ccccc3C(=O)N2c2ccccc2OC)ccc1O` (stereo not given), the “activation” value was 1.38% (inactive). As for `COc1ccc(C2Oc3ccccc3C(=O)N2Cc2ccccc2)cc1COc1ccc(NC(C)=O)cc1` (stereo not given), the Potency is 12.6 µM (active). For the compound `NC(=O)c1nsc(C(=O)N(CC(=O)NC2CCCC2)Cc2ccc3c(c2)OCO3)c1N`, the “activation” value is 0.815% (inactive). The same measure, in the same setting: the same measure for `CCC(=O)Nc1ccc(OCc2cc(C3Nc4ccccc4C(=O)N3Cc3ccccc3)ccc2OC)cc1` (stereo not given): 28% (inactive).

With `COc1ccc(C2Nc3ccc(NC(=O)COC(C)=O)cc3C(=O)N2Cc2ccccc2)cc1COc1ccc(NC(C)=O)cc1` (stereo not given), the Potency is 8.91 µM (active).

With `CC(=O)Nc1ccc(C2Nc3ccccc3C(=O)N2C2CCCCC2)cc1` (stereo not given), the “activation” value is 0.608% (inactive). With `NC(=O)c1nsc(C(=O)N(CC(=O)NCc2ccc3c(c2)OCO3)C2CCCC2)c1N`, the Potency entry was “inactive”.

With `CCN(CC)CCN1C(=O)c2ccccc2NC1c1ccc(N(C)C)cc1` (stereo not given), the “activation” value was 1.45% (inactive). On the same count and under the same terms, the same measure for `N#Cc1ccc(C(=O)N(Cc2ccco2)Cc2cccs2)cc1`: 4.24% (inactive); for `Cc1cc(C)n(S(=O)(=O)c2cc(C(=O)O)c(Cl)cc2Cl)n1`: -0.754% [at 0.00035 µM] (inactive); for `CCC(C)(C)n1nnnc1CN(Cc1ccco1)Cc1cc2cc3c(cc2[nH]c1=O)OCO3`: 0.108% [at 0.00035 µM] (inactive). On the same count and under the same terms, the same measure for `O=c1c2ccccc2nc(-c2ccccc2O)n1Cc1ccccc1`: 4.17% (inactive); for `COc1ccc(C2Nc3ccccc3C(=O)N2Cc2ccccc2)cc1COc1ccc(Cl)cc1` (stereo not given): 15.5% (inactive); for `COc1ccc(C2Nc3ccccc3C(=O)N2Cc2ccccc2)cc1COc1ccc(Cl)cc1Cl` (stereo not given): 1.07% (inactive). The same measure, in the same setting: the same measure for `CCOc1cc(C(=O)N(C)c2ccccc2)cc(OCC)c1OCC`: 1.28% [at 0.00035 µM] (inactive); for `CCOc1ccc(N(CC(=O)NCc2cccs2)S(=O)(=O)c2c(C)noc2C)cc1`: -0.0859% [at 0.00035 µM] (inactive); for `COc1ccc2c(c1OC)C(=O)N1c3ccccc3C(=O)N(c3ccc(F)cc3)C21` (stereo not given): 0.277% (inactive). On to `COc1ccc(C2Nc3ccc(Cl)cc3C(=O)N2Cc2ccccc2)cc1COc1ccc(NC(C)=O)cc1` (stereo not given), for which the Potency is 14.1 µM (active). With `CCCN1C(=O)c2ccccc2NC1c1cc(OC)c(OC)c(OC)c1` (stereo not given), the “activation” value was 1.24% (inactive). The same measure, in the same setting: next, `C=C(C)Cn1c(-c2ccccc2)nc2ccccc21`: 0.0214% [at 0.00035 µM] (inactive); `O=C1c2ccccc2NC(c2ccccc2Br)N1CCCN1CCOCC1` (stereo not given): 0.626% (inactive); `COc1ccc(C2Nc3ccccc3C(=O)N2c2ccccc2F)cc1COc1ccc(NC(C)=O)cc1` (stereo not given): 11.4% (inactive). Still for that read-out and setting: the same measure for `O=C1c2ccccc2NC(c2ccc3c(c2)OCCO3)N1c1ccc2c(c1)OCCO2` (stereo not given): 2.01% (inactive); for `COc1ccc(C2Nc3ccccc3C(=O)N2Cc2ccccc2Cl)cc1COc1ccc(NC(C)=O)cc1` (stereo not given): 10.2% (inactive). With `CCCN1C(=O)c2ccccc2NC1c1ccc(OC)c(CSc2ccccn2)c1` (stereo not given), the “activation” value is 3.44% (inactive). On the same count and under the same terms, next, `COc1ccc(C2Nc3ccccc3C(=O)N2CCCN(C)C)cc1COc1ccc(NC(C)=O)cc1` (stereo not given): 2.95% (inactive); `COc1ccc(C2Nc3ccccc3C(=O)N2Cc2ccccc2)cc1COc1ccccn1` (stereo not given): 1.5% (inactive).
